Test results: PubChem BioAssay (NCI)
About 83,000 compounds went through this panel and 20% of them were active in at least one assay; those are over-represented in the sample as a whole.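 Plates (96-well) were seeded with cells, treated with compound at one concentration, and incubated for 48 hours before percent growth was determined.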 Unmarked numbers belong to inactive results. Activity calls are given as the source filed them. The calls were made as follows: active = growth percent below 10; inactive = the rest.

Key:
Test in all cases: NCI-60 one-dose screen, 48 h (100 = growth as untreated, 0 = no growth, -100 = all killed)
Conditions in all cases: 10 µM unless noted
T-47D breast = system: T-47D breast
BT-549 breast = system: BT-549 breast
MDA-MB-435 melanoma = system: MDA-MB-435 melanoma
SW-620 colon = system: SW-620 colon
MCF7 breast = system: MCF7 breast
HCT-116 colon = system: HCT-116 colon
HCC-2998 colon = system: HCC-2998 colon
KM12 colon = system: KM12 colon

Structure (SMILES)	growth (T-47D breast)	growth (BT-549 breast)	growth (MDA-MB-435 melanoma)	growth (SW-620 colon)	growth (MCF7 breast)	growth (HCT-116 colon)	growth (HCC-2998 colon)	growth (KM12 colon)
CCCCCCCCCCCCCCCCCCOc1ccccc1COP(=O)(O)OOCC[N+](C)(C)C	16.8%	25.5%	7.62% (active)	6.94% (active)	16.2%	1.15% (active)	-8.6% (active)	0.411% (active)
C#C[C@]1(OC(=O)CCCCCC)CC[C@H]2[C@@H]3CCC4=CC(=O)CC[C@@H]4[C@H]3CC[C@@]21C	37.8%	34.1%	18.3%	28.1%	76%	12%	49.9%	29.2%
C[Se]C(=O)c1ccccc1OC(C)=O	–	27.9%	46.4%	79.6%	53.3%	19.6%	95.5%	88.9%
Fc1ccc2c(c1)c(-c1nc(-c3c[nH]c4ncccc34)cs1)cn2CCCCN1CCCCC1	-68.8% (active)	75.7%	-87.2% (active)	-73.7% (active)	-75.3% (active)	-97.9% (active)	-19% (active)	-66.9% (active)
C1CCC([PH+](C2CCCCC2)C2CCCCC2[PH+](C2CCCCC2)C2CCCCC2)CC1.O=C(C1[CH-]CCCC1)C1CCCC[N-]1.[Au] (stereo unspecified)	–	-14.7% (active)	-43.6% (active)	2.27% (active)	-42.9% (active)	-54% (active)	-83% (active)	-60.9% (active)
CCOC(=O)CCN(C)C1=Nc2ccc(Cl)cc2C(c2ccccc2)=[N+]([O-])C1	101%	88.9%	115%	104%	97.1%	112%	102%	104%
